Reference: paper PMC5540273 (PLoS ONE, 2017)

Tests used:
Settings in all cases: concentration: 1 μM, replicates: in singlicate; n = 1
FGFR1 = tested on: FGFR1
FGFR2 = tested on: FGFR2
FGFR3 = tested on: FGFR3
FGFR4 = tested on: FGFR4
FGR = tested on: FGR
FLT1 = tested on: FLT1
FLT3-autoinhibited = tested on: FLT3-autoinhibited
FLT3 = tested on: FLT3
FLT4 = tested on: FLT4
FRK = tested on: FRK
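Further: KINOMEscan kinase panel screen.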

SMILES	%Inh (FGFR1) [%]	%Inh (FGFR2) [%]	%Inh (FGFR3) [%]	%Inh (FGFR4) [%]	%Inh (FGR) [%]	%Inh (FLT1) [%]	%Inh (FLT3-autoinhibited) [%]	%Inh (FLT3) [%]	%Inh (FLT4) [%]	%Inh (FRK) [%]
CN(c1ccc(NC(=O)N2CCN(CCCN3CCOCC3)CC2)cc1)c1ccnc(Nc2ccc(CS(C)(=O)=O)cc2)n1.Cl [GW830899]	0	9	8	5	35	73	75	92.7	38	32
COc1cc(Nc2nccc(N3CCC(NS(=O)(=O)c4ccc(NC(C)=O)cc4)CC3)n2)cc(OC)c1OC [GSK1379825]	17	71	59	69	50	53	73	92	71	35
N#CC1(c2cccc(C(=O)Nc3cccc(Oc4ccc5nc(NC(=O)C6CC6)sc5n4)c3)c2)CC1	92.7	95.3	70	70	88	98.5	16	96	100	98
CCn1c(-c2nonc2N)nc2c(-c3ccccc3)ncc(OCCCN)c21.O=C(O)C(F)(F)F.O=C(O)C(F)(F)F [GSK260205]	30	0	0	0	38	37	0	12	43	5
Cc1ccc(O)cc1Nc1ccnc2cc(-c3ccc(CN4CCCCC4)o3)ccc12 [GW557777]	25	21	0	2	100	89	8	43	68	99.9
CSc1ccc(NC2=C(c3ccc(Cl)cc3)C(=O)NC2=O)cc1 [SB-317658]	0	9	6	0	29	5	5	1	3	0
COc1ccc(NC(=O)c2ccoc2)cc1-c1ccc(C(=O)NCC2CC2)cc1 [GW810437]	3	0	0	1	0	0	0	0	12	14
COC(=O)Nc1nc2ccc(Oc3ccc(NC(=O)Nc4cc(C(F)(F)F)ccc4F)cc3)cc2[nH]1.Cl [GW654607]	26	63	11	17	12	99.6	27	99	99.9	94.7
CN(c1ccc2c(c1)nc(NCc1ccccc1)n2C)c1ccnc(Nc2ccc(CS(C)(=O)=O)cc2)n1.Cl [GW811603]	100	27	0	0	33	96.9	58	98.8	99.9	86
COc1cccc(CC(=O)N2CCc3cc(-c4cn(C)c5ncnc(N)c45)ccc32)c1 [GSK2608899]	22	0	0	0	15	59	0	66	0	0
Cc1cccc(Nc2nc(NCCN)ncc2C(N)=O)c1 [GSK1292139]	0	0	0	0	49	7	15	13	0	0
CN(c1ccc(NC(=O)Nc2cccc(Cl)c2)cc1)c1ccnc(N)n1.Cl [GW830707]	9	0	0	7	4	97.1	56	97.6	60	49
CS(=O)(=O)c1cccc(CNc2nc(Nc3ccc4c(c3)CCC(=O)N4)ncc2C(F)(F)F)c1	63	65	36	32	0	77	54	99	89	0
CCNC(=O)/C=C/c1n[nH]c2cc(Sc3ccccc3C(=O)NC)ccc12	79	74	68	14	71	99.9	26	31	99.5	31
Cc1ccc(NC(=O)c2ccc(Cl)c(Cl)c2)cc1-c1ccc(C(=O)Nc2ccncc2)cc1 [GSK1398460]	0	0	14	6	26	70	14	5	57	82
CNc1nccc(-c2ccc3c(N)n[nH]c3c2)n1 [GSK2206003]	41	5	11	2	29	49	14	50	5	6
COc1cccc(-c2nc(-c3ccccc3)[nH]c2-c2ccncc2)c1 [SB-610250]	0	0	0	5	14	32	5	0	7	28

SMILES	%Inh (FGFR1) [%]	%Inh (FGFR2) [%]	%Inh (FGFR3) [%]	%Inh (FGFR4) [%]	%Inh (FGR) [%]	%Inh (FLT1) [%]	%Inh (FLT3-autoinhibited) [%]	%Inh (FLT3) [%]	%Inh (FLT4) [%]	%Inh (FRK) [%]
O=C(O)C(F)(F)F.O=c1[nH]ccc2nc(N[C@@H]3CCNC3)nc(Nc3cc(Cl)cc(Cl)c3)c12 [GSK2188764]	0	0	25	27	44	0	67	23	9	4
CCOc1nccc(-c2c(-c3ccc(F)cc3)ncn2C2CCNCC2)n1 [SB-249175]	25	3	11	4	0	18	18	39	2	6
Cc1ccccc1CC(=O)N1CCc2cc(-c3cn(C)c4ncnc(N)c34)ccc21 [GSK2603346]	0	14	8	0	22	59	0	51	29	2
O=C(Nc1c(F)cccc1F)c1cc(C(=O)c2ccccc2F)c[nH]1 [GSK1326180]	0	0	5	0	0	6	0	1	0	7
O=C(Nc1n[nH]c2nc(-c3ccccc3)ccc12)C1CC1 [SB-708999]	0	33	26	12	9	11	0	42	4	5
O=C(O)C(F)(F)F.O=c1[nH]ccc2nc(N[C@@H]3CCNC3)nc(Nc3ccc4c(c3)S(=O)(=O)CC4)c12 [GSK2181306]	4	33	21	0	45	32	79	61	42	26
Cn1cc(-c2cnc(N)c3c(-c4ccc5c(c4)CCN5C(=O)Cc4ccccc4)csc23)cn1 [GSK2593074]	28	40	49	0	75	79	0	99	31	38
COC(=O)Nc1nc2ccc(Oc3ccc(CC(=O)Nc4cc(C(F)(F)F)ccc4F)cc3)cc2[nH]1 [GW680903]	0	6	8	4	10	93	20	99.3	72	19
CCNc1nccc(-c2c(-c3ccc(F)cc3)ncn2C2CCN(C)CC2)n1	0	6	0	0	0	18	0	24	6	0
Cc1cc(-c2c(-c3ccc(F)cc3)ncn2CCCN2CCOCC2)nc(N)n1 [SB-222517]	20	0	0	0	9	0	0	27	0	0
O=C(Nc1n[nH]c2nc(-c3cccc(O)c3)ccc12)C1CC1 [SB-711805]	18	0	0	0	9	10	21	13	0	0
Cc1ccc(O)cc1Nc1ccnc2ccc(C(C)(C)C)cc12 [GW856805]	14	28	0	0	94.9	26	0	11	35	98.9
CCn1cnc2c(NCc3ccccc3)ncnc21 [SKF-96418]	0	0	0	0	0	0	0	0	0	0
Cc1ccc(NC(=O)c2ccnc(N3CCCCC3)c2)cc1-c1ccc(C(=O)NCC2CC2)cc1 [GW775610]	4	10	2	0	0	36	6	72	0	32
Nc1cccc(-c2ccc3c(N)n[nH]c3c2)c1 [GSK2193613]	74	0	0	0	23	14	0	14	0	0
CN(C)c1ncnc2nc[nH]c12 [SKF-31736]	0	0	0	0	0	0	0	0	0	0
